# High-throughput results (PubChem BioAssay)
# KB-3-1 cytotox: qHTS assay for MDR1-selective chemotherapeutics: Primary screen using the parental adenocarcinoma cell KB-3-1; 1.4% of 400,000 active; KB-3-1 viability, CellTiter-Glo ATP luminescence, 72 h; Potency, µM (series often up to 46.1 µM), usual class: cytotoxic; further: on the % scale 0 is the no-effect control and ±100 the full control effect; nearly all actives have a fitted effect of over 60% in size
#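 Cytotoxicity measured as CellTiter-Glo luminescence after 72 h at 37 C. Compound titrations were pinned onto drug-naive KB-3-1 parental adenocarcinoma cells grown in DMEM with 10% FBS, and normalized data fitted to concentration-response curves.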
# HT1080NT lethal: qHTS for induction of synthetic lethality in tumor cells producing 2HG: qHTS for the HT-1080-NT fibrosarcoma cell line. HT-1080-NT fibrosarcoma viability, CellTiter-Glo ATP luminescence, 48 h. Potency, µM (doses to about 46.1 µM), without a hit: at the top dose activity, negative = less viability, actives largely listed as cytotoxic. 1.6% of 360,000 active. AID 686970, 2013;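 further: NT is the 2HG producing partner of a matched IDH1 knockdown line; 0% = DMSO-treated cells and -100% = media-only wells without cells; nearly all actives have a fitted effect of over 55% in size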
#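 Toxicity toward the 2HG-producing NT line was scored as %Activity, normalised to DMSO and no-cell wells, from CellTiter-Glo luminescence after 48 hours' treatment.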
# HT1080 IDH1KD tx: qHTS for induction of synthetic lethality in tumor cells producing 2HG: qHTS for the HT-1080-IDH1KD cell line. HT-1080 IDH1 knockdown viability, ATP luminescence, 48 h. 2% of 360,000 active. Potency, µM (doses to about 46.1 µM), for the others: top-dose activity, negative = toxicity, hits mostly cytotoxic;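 further: 0% = DMSO wells and -100% = cell-free medium wells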
#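 CellTiter-Glo luminescence after 48 h compound exposure at 37 degrees C of IDH1-knockdown HT-1080 cells in 5% FBS RPMI. %Activity scaled between DMSO wells and cell-free media wells, with curves fitted and assigned curve classes.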
# KB-V1 cytotox: qHTS assay for MDR1-selective chemotherapeutics: Primary screen using the drug-selected MDR subline cells KB-V1; Potency, µM (doses to about 46.1 µM), actives largely listed as cytotoxic; KB-V1 MDR cells viability, CellTiter-Glo, 72 h; 3.4% of 400,000 active; AID 1347076, 2019; further: on the % scale 0 is the no-effect control and ±100 the full control effect; nearly all actives have a fitted effect of over 60% in size
#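 KB-V1 cells (P-gp-expressing MDR subline of KB-3-1) in phenol-red-free DMEM with 10% FBS were exposed to library compounds over a concentration series for 72 h at 37 degrees C. Viability read by CellTiter-Glo luminescence; concentration-effect curves fitted after normalization.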
# MCF10A rerep: A quantitative high throughput screen for small molecules that induce DNA re-replication in MCF 10a normal breast cells; MCF 10A DNA re-replication, Hoechst nuclear intensity, 48 h; Potency, µM (series often up to 46.1 µM), for the others: top-dose activity, positive = re-replication, usual class: activators; 2.9% of 350,000 active; further: % of control where 0% means no effect; nearly all actives have a fitted effect of over 50% in size
# SW480 rereplic: A quantitative high throughput screen for small molecules that induce DNA re-replication in SW480 colon adenocarcinoma cells; SW480 DNA re-replication, Hoechst DNA content imaging, 48 h; Potency, µM (top dose mostly 46.1 µM), for inactives: at the highest dose re-replication activation, usual class: activators; 1.8% of 340,000 active; AID 624297, 2012; further: % of control where 0% means no effect; nearly all actives have a fitted effect of over 55% in size
#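 Treated cells incubate 48 hr (37 C, 5% CO2), are stained 40 min with Hoechst, and nuclear fluorescence is enumerated; a rise in nuclei with high DNA signal marks re-replication.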
# The depositor's hits bear a star; i = inactive; ? = inconclusive; . = not tested or not shown; ! = not confirmed by another sample; [ ] = dose if it differs, or a comment. Hits are enriched below; roughly 8% of the tested compounds scored in any of these assays. The call rests on the fitted dose curve; in most records, active means well fitted curve in the direction sought with a large enough effect; inconclusive means small, poorly fitted or top-dose-only effect, or another doubt; inactive means no such curve, though single readings can be large; an effect the other way counts as inactive or inconclusive. Potency means the concentration at half of the fitted maximal effect.
SMILES,KB-3-1 cytotox,HT1080NT lethal,HT1080 IDH1KD tx,KB-V1 cytotox,MCF10A rerep,SW480 rereplic
CS(=O)(=O)c1ccc(S(=O)CC(=O)OCc2ccccc2)c([N+](=O)[O-])c1 (centres undefined),i,5.8µM*,4.1µM*,i,4.1µM*,-40%
COc1cc(/C=C(\C#N)c2nc3ccccc3c(=O)[nH]2)cc(OC)c1OC,i,.,.,i,.,.
C=CCSC1=C(C#N)C(c2ccccc2Cl)C(C(=O)c2cccs2)C(O)(C(F)(F)F)N1 (centres undefined),?,-11%,-16%,16µM*,?,4%
O=C1/C(=C\c2cccc([N+](=O)[O-])c2O)SC(=S)N1Cc1ccccc1,?,-17%,0%,i,14%,2%
COc1cccc(NC(=O)C(C)n2c(=O)cc(C(F)(F)F)c3c(C)nn(C)c32)c1 (centres undefined),i,.,.,i,.,.
Cc1ccc(NC(=O)c2nnn(Cc3cccc(C(F)(F)F)c3)c2N)c(C)c1,i,.,.,i,.,.
C/C(=N\NC(=O)C(N)=O)c1ccc(NC(=O)c2cccs2)cc1,i,1%,1%,i,2%,2%
CC(C)CC[n+]1ccn(-c2nc3ccccc3nc2[N-]S(=O)(=O)c2ccccc2)c1,i,3%,-7%,i,-4%,-7%
O=C1c2[nH]nc(-c3ccccc3O)c2C(c2ccc(F)cc2)N1CCO (centres undefined),i,.,.,i,.,.
COc1ccc(CNCC(O)(c2ccc(Cl)cc2)c2ccc(Cl)cc2)cc1OC,i,?,?,7.3µM*,?,?
O=c1cc(-c2ccccc2)[nH]c2ccc(F)cc12,1.2µM*,?,2.3µM*,?,2.1µM*,1.6µM*
COc1ccccc1NC(=O)CN1CCN(Cc2ccccc2)CC1,i,9%,1%,10µM*,9%,-1%
COCCNC(=O)c1c[nH]c2ccc(S(=O)(=O)N3CCc4ccccc43)cc2c1=O,?,2.3µM*,2.3µM*,i,-7%,-3%
Cc1cnc(NC(=O)c2ccc(F)c(S(=O)(=O)N3CCOCC3)c2)s1,i,11%,4%,18µM*,-1%,-4%
CCn1c(C)c(C(C)=O)c(N2CCN(c3ccc(F)cc3)CC2)nc1=S,i,14%,9%,i,14%,-5%[9.22 µM]
COc1ccc2[nH]cc(CCCN3C(=O)c4ccccc4C3=O)c2c1,i,-15%,-21%,23µM*,?,?
CCS(=O)(=O)N1CCCC(C(=O)NCCc2ccc(C)cc2)C1 (centres undefined),i,15%,4%,?,-67%,13µM*
Cc1ccc(C(=O)c2cn(Cc3cccc(Cl)c3)c3nc(C)ccc3c2=O)cc1,i,.,.,?,.,.
CCOc1cc(CNc2ccc(S(N)(=O)=O)cc2)cc(Cl)c1OC,i,-1%,-14%,i,4%,?
COc1ccc(OC)c(Nc2ncc3c(n2)CCN(Cc2cc(OC)c(OC)c(OC)c2)C3)c1,i,.,.,i,.,.
CCOc1ccc(Nc2cc(C)c3ccccc3n2)cc1,i,-22%,-30%,i,?,17%
CC(=O)Nc1cccc(NC(=O)CSc2ncc(-c3ccc(Cl)cc3)n2Cc2ccco2)c1,?,?,?,?,16µM*,-14%
CCN1CCC(CN2CCNC2=S)CC1,i,13%,14%,i,-14%,16µM*
CCn1c(C(=O)N2CCCC(C(=O)NCCCc3ccccc3)C2)cc2sccc21 (centres undefined),i,5%,-1%,23µM*,?,11%
COc1cc(C(=S)N2CCCC2)cc(OC)c1OC,i,7%,0%,i,3.7µM*,-20%
SMILES,KB-3-1 cytotox,HT1080NT lethal,HT1080 IDH1KD tx,KB-V1 cytotox,MCF10A rerep,SW480 rereplic
O=C(c1ccc(S(=O)(=O)c2cccc(Cl)c2)c([N+](=O)[O-])c1)N1CCN(c2ccccn2)CC1,?,9.2µM*,21µM*,?,?,5%
O=C(Nc1cccc(Cl)c1)OCCOc1ccccc1,i,7%,0%,i,6%,-6%
COc1ccc(/C=C/C(=O)Nc2ccccc2C)cc1S(=O)(=O)N1CCOCC1,?,13µM*,-1%,i,4%,2%
Cn1c(CCN2CCN(c3ccccn3)CC2)nc2cc(NS(=O)(=O)c3ccccc3)ccc21,i,-1%,-28%,i,23µM*,?
Cc1ccc(S(=O)(=O)Nc2ccccc2[N+](=O)[O-])cc1,i,-2%,1%,i,.,.
O=c1oc2cc(O)ccc2cc1-c1ccccc1,i,-14%,3%,i,?,?
Cc1ccc(-c2cc(C(F)(F)F)n3ncc(C(=O)N4CCCc5ccccc54)c3n2)cc1,i,-9%,-4%,i,-5%,14%
Cc1nc(NC(=O)CSc2nc3cccnc3n2Cc2ccccc2)sc1C,i,-10%,-22%,?,23µM*,13%
O=C(O)CN1C(=O)/C(=C/c2ccc(N3CCCCC3)o2)SC1=S,i,-11%,-1%,i,-2%,-4%
CCCCCCSc1cc(-c2nc3ccc(C)cn3c2NCc2ccccc2)ccc1OC,?,?,?,13µM*!,?,?
CC(CC(=O)c1cccs1)CC(=O)c1cccs1,i,4%,-10%,i,18µM*,16µM*
CC(Oc1ccc(Cl)cc1Cl)c1nc(-c2ccc(NC(=O)c3cccnc3)cc2)no1 (centres undefined),i,?,7.3µM*,i,27%,-3%
O=C(/C=C/c1ccccc1)c1ccc2ccccc2c1,i,23µM*,?,i,?,141%
